BJeLR lethal – kills HRASV12-expressing BJeLR cells | BJeLR (HRASV12) viability, CellTiter-Glo ATP luminescence, 48 h | hit rate 0.17% among 300,000 | inhibition, % (concentration not given with the values); in the data active means inhibition above about 50%
Sa RN4220 lethal – kills Staphylococcus aureus RN4220; S. aureus RN4220 growth, OD600, 16 h; inhibition, % (concentration not given with the values); hit rate 0.33% among 330,000; in the data active means inhibition above about 85%;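 further: plate controls were untreated cells for no effect and reference antibiotic for full effect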
Mtb hypoxia rep – Mtb hypoxia fluorescent reporter inhibition | fluorescence inhibition, % (test concentration not listed) | hit rate 0.1% among 300,000 | AID 1159583 | M. tuberculosis hypoxia-regulated fluorescent reporter, fluorescence; in the data active means fluorescence inhibition mostly above about 23%, no sharp cut-off; inactive means mostly below about 17%
ugtP null kill – kills S. aureus RN4220 lacking UgtP; hit rate 0.54% among 330,000; growth inhibition, % (test concentration not listed); S. aureus RN4220 ugtP deletion, OD600 growth, 16 h; in the data active means growth inhibition above about 68%;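 further: plate controls were untreated wells for no effect and antibiotic for full effect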
RecA intein inh – blocks M. tuberculosis RecA intein splicing; cell-free RecA intein splicing, fluorescence; inhibition, % (test concentration not listed); hit rate 0.75% among 290,000; P9WHJ3; in the data active means inhibition above about 30%;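 further: 0% = vehicle wells and 100% = reference inhibitor control wells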
Target sequence (P9WHJ3 whole entry, looked up): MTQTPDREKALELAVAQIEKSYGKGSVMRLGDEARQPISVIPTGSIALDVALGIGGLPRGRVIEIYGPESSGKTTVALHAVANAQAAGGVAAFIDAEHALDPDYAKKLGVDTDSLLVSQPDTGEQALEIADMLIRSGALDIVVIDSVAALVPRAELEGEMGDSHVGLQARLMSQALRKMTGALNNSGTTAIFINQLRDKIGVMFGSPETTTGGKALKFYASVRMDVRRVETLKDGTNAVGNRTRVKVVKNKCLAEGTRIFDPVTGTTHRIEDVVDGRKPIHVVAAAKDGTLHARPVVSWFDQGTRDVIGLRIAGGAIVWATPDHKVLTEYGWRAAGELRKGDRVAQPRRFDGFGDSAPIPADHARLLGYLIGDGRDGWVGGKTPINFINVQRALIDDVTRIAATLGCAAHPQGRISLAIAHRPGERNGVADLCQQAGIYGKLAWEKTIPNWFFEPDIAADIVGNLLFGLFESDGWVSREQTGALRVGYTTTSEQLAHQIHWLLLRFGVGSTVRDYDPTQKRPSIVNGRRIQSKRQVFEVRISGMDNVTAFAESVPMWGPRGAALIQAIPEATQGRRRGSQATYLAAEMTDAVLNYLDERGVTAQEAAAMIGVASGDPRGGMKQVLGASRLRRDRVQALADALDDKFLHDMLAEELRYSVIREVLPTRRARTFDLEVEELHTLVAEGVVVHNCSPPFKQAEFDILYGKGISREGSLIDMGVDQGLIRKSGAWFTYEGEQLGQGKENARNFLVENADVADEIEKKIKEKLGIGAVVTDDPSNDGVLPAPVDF
CCHF vOTU inh – CCHFV vOTU protease inhibition; Pep-AMC fluorescence; inhibition, % at 11.5 µM; hit rate 0.55% among 370,000; AID 651958; in the data active means inhibition above about 30%; further: 0% = vehicle wells with enzyme and 100% = no enzyme wells
Starred values were filed as active, the others as inactive. This is a sample that favours compounds with a hit; in the whole collection about 1.6% have one here.

Results for COC(=O)[C@]1(C)NC(c2ccc(-c3ccc(Cl)c(Cl)c3)c(OC)c2)C2C(=O)N(C)C(=O)C21 (some centres not stated) ?
Sa RN4220 lethal: -7; Mtb hypoxia rep: 8; ugtP null kill: -8

What do the screens show for `CC1CN(C(C)CO)C(=O)c2cccc(NC(=O)Cc3ccccc3)c2OC1CN(C)S(=O)(=O)c1cccs1` (configuration not stated)?
Sa RN4220 lethal: 7; Mtb hypoxia rep: 18; ugtP null kill: 7

Results for CC(=O)NC1N=C(C)N(c2ccccc2)C1=O (configuration not stated) ?
BJeLR lethal: 6; Sa RN4220 lethal: -6; ugtP null kill: 4; RecA intein inh: 52*; CCHF vOTU inh: 8

What do the screens show for `O=C(N/N=C/c1ccc([N+](=O)[O-])o1)c1ccccc1NS(=O)(=O)c1cccs1`?
BJeLR lethal: 6; RecA intein inh: 40*; CCHF vOTU inh: 7

How did C[C@@H]1CN(c2c(F)c(F)c3c(=O)c(C(=O)O)cn(C4CC4)c3c2F)C[C@H](C)N1 do in these assays?
BJeLR lethal: 16; Sa RN4220 lethal: 96*; ugtP null kill: 97*; RecA intein inh: 1; CCHF vOTU inh: -6

What do the screens show for `C#CCOCCOCCOCCNc1nc(N2CCN(C(=O)C(Cc3ccc(O)cc3)n3cc(C(N)CC(C)C)nn3)CC2)nc(N2CCN(C(=O)C(C(C)CC)n3cc(C(N)CO)nn3)CC2)n1` (configuration not stated)?
Sa RN4220 lethal: 2; Mtb hypoxia rep: 10; ugtP null kill: -3

What do the screens show for `N#C/C(=C\c1ccccc1C(F)(F)F)C(=O)Nc1ccccc1`?
BJeLR lethal: 6; Sa RN4220 lethal: -5; Mtb hypoxia rep: -2; ugtP null kill: 1; RecA intein inh: 16; CCHF vOTU inh: 4

What do the screens show for `CN1CCN(C(=O)C2=CC(C3CCCCC3)CC(OCc3ccc(CO)cc3)O2)CC1` (configuration not stated)?
Sa RN4220 lethal: 4; Mtb hypoxia rep: 9; ugtP null kill: -7

Results for OCCc1ccc(O)cc1 ?
CCHF vOTU inh: 0

What do the screens show for `O=C(Cc1ccccc1)NCC(=O)NN=Cc1ccc([N+](=O)[O-])s1`?
Sa RN4220 lethal: 16; Mtb hypoxia rep: 4; ugtP null kill: 9

What do the screens show for `COc1ccc(Cl)cc1NC(=O)CN1C(=O)C(=O)N(C2CCCC2)C1=O`?
CCHF vOTU inh: 4

What do the screens show for `CC(C)(C)c1ccc(C(=O)CC(=O)c2cc(Cl)ccc2O)cc1`?
BJeLR lethal: 3; Sa RN4220 lethal: 100*; Mtb hypoxia rep: 1; ugtP null kill: 98*; RecA intein inh: 5; CCHF vOTU inh: -6

What do the screens show for `CCCCn1c(=O)c(C(=O)Nc2cnccn2)c(O)c2ccccc21`?
BJeLR lethal: -11; Sa RN4220 lethal: 68; Mtb hypoxia rep: 2; ugtP null kill: 83*; RecA intein inh: -4; CCHF vOTU inh: 8

How did COc1ccc(C(=O)NCCS(=O)(=O)N2CCCCCC2)cc1 do in these assays?
BJeLR lethal: 5; Sa RN4220 lethal: 3; Mtb hypoxia rep: 7; ugtP null kill: 9; RecA intein inh: 3; CCHF vOTU inh: -4

What do the screens show for `COc1cc(CNC(C)c2ccccc2)cc(Br)c1OCc1ccccc1` (configuration not stated)?
BJeLR lethal: 23; Sa RN4220 lethal: -9; Mtb hypoxia rep: 7; ugtP null kill: -11; RecA intein inh: 12; CCHF vOTU inh: 8

What do the screens show for `Cc1ccc(C(=O)NC(=Cc2cccs2)C(=O)NCCCn2ccnc2)cc1C`?
Sa RN4220 lethal: 3; Mtb hypoxia rep: -1; ugtP null kill: 9

How did COc1cc2c(cc1OC)[C@@H](NC(=O)CCC1CCCCC1)[C@H](O)C2 do in these assays?
Sa RN4220 lethal: 4; Mtb hypoxia rep: 5; ugtP null kill: 3; CCHF vOTU inh: -4

Results for CCN(CC)c1ccc2c(cc1=O)[C@@H](NC)CCc1cc(OC)c(OC)c(OC)c1-2 ?
BJeLR lethal: 56*; RecA intein inh: 1; CCHF vOTU inh: 12

How did COc1ccc(C=Cc2nc(-c3ccccc3O)n(-c3ccccc3)n2)cc1 do in these assays?
Sa RN4220 lethal: 5; Mtb hypoxia rep: 5; ugtP null kill: -2

Results for Cc1ccc(C2(C)NC(=O)N(CC(=O)N3c4ccccc4NC(=O)CC3C)C2=O)cc1 (configuration not stated) ?
Sa RN4220 lethal: 2; Mtb hypoxia rep: 13*; ugtP null kill: -1; CCHF vOTU inh: -8

What do the screens show for `COc1cccc(NC(=O)CN(C)C(=O)CC2Sc3ccccc3NC2=O)c1` (configuration not stated)?
Sa RN4220 lethal: 1; Mtb hypoxia rep: 10; ugtP null kill: 3; CCHF vOTU inh: -7

Results for O=C(c1cc(S(=O)(=O)N2CCOCC2)c(Cl)cc1Cl)N1CCN(S(=O)(=O)c2cccc(F)c2)CC1 ?
Sa RN4220 lethal: -2; Mtb hypoxia rep: -1; ugtP null kill: -5; CCHF vOTU inh: 4

Results for CCCCC[C@H](C)N1C[C@H](COCc2ccccc2)Oc2cc(N3CC[C@@H](O)C3)ccc2S1(=O)=O ?
CCHF vOTU inh: 15

How did O=c1[nH]c(-c2ccccn2)nc2sc(-c3ccccc3)cc12 do in these assays?
BJeLR lethal: 41; Sa RN4220 lethal: 100*; Mtb hypoxia rep: 6; ugtP null kill: 100*; RecA intein inh: -10; CCHF vOTU inh: -17

How did Cc1cc(C(=O)c2ccccc2)c(NC(=O)CN2CCOCC2)s1 do in these assays?
BJeLR lethal: 4; Sa RN4220 lethal: -1; Mtb hypoxia rep: -4; ugtP null kill: 0; RecA intein inh: 0; CCHF vOTU inh: 7

Results for COc1ccc(C2C(C#N)=C(N)Oc3n[nH]c(C)c32)cc1Cn1nc(C)c([N+](=O)[O-])c1C (configuration not stated) ?
BJeLR lethal: 5; Sa RN4220 lethal: 0; ugtP null kill: 18; RecA intein inh: 84*; CCHF vOTU inh: 9

What do the screens show for `COc1ccc(CCNc2nnc(Sc3nnnn3-c3ccccc3)s2)cc1OC`?
BJeLR lethal: 60*; Sa RN4220 lethal: 0; Mtb hypoxia rep: 4; ugtP null kill: 8; RecA intein inh: 14; CCHF vOTU inh: -7

Results for CC(C)(C)C1C=C(C(=O)N2CCOCC2)OC(OCCCCO)C1 (configuration not stated) ?
Sa RN4220 lethal: 4; Mtb hypoxia rep: 1; ugtP null kill: 1

How did COc1ccc(-n2nc(C(=O)NCC(=O)NC3CCCC(C)C3C)c3ccccc3c2=O)c(OC)c1 (configuration not stated) do in these assays?
BJeLR lethal: -6; Sa RN4220 lethal: 7; Mtb hypoxia rep: 35*; ugtP null kill: 6; RecA intein inh: 1; CCHF vOTU inh: 7

How did Cc1ccc(C(=O)NN=Cc2ccc([N+](=O)[O-])s2)cn1 do in these assays?
Sa RN4220 lethal: 68; ugtP null kill: 88*

Results for O=Cc1ccc(Oc2cc(-c3ccccc3)nc(-c3ccccc3)n2)cc1 ?
BJeLR lethal: 18; Sa RN4220 lethal: 69; Mtb hypoxia rep: 2; ugtP null kill: 100*; RecA intein inh: 0; CCHF vOTU inh: 12

Source: PubChem BioAssay (several laboratories)
